Assay results taken from PubChem BioAssay.
“And” between values parts separate entries of the source, which are not always exact repeats. Equal values may be shown once. Some compounds were tested as several samples or in several runs, with calls that do not always agree. The source made the active and inactive calls.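 Rule for the calls, unless noted: active = normalized viability below 100% at a tested concentration; inactive = the rest.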

Legend:
[1] = Wnt pathway potentiators raising nuclear beta-catenin – imaging, WNT3A-conditioned medium, mouse C2C12, NPC library, primary screen (AID 1117326; in the data active = nuclear beta-catenin stimulation mostly above about 4.2%, no sharp cut-off; inactive = mostly below about 10%); conditions: stronger effect = higher value
[2] = stimulators of insulin release from INS-1E, primary screen, cell-based, 5 mM glucose, NPC library (AID 1117329;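 active = compound raises insulin release from rat beta cells at 5 mM glucose, no numeric limit stated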); conditions: rat INS-1E insulin secretion, at 10 µM, stronger effect = higher value
[3] = growth inhibition of GSK3B-pretreated HCT116 cells – cell-based, CellTiter-Glo, 0.2 to 20 µM (AID 1117336;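 active = compounds lowering colon cancer cell viability after pretreatment blocking the GSK3B kinase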); conditions: HCT116 viability after GSK3B inhibitor, at 20 µM, stronger effect = higher value
[4] = inhibition of endothelial tube formation, primary screen, imaging, VEGF stimulated, CD31 staining, tube area, NPC library (AID 1117340;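 active = compound that reduces growth-factor-driven endothelial tube area in a mixed cell culture, no cutoff stated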); conditions: VEGF-stimulated ADSC/ECFC co-culture, at 10 µM, stronger effect = higher value
[5] = GLP1 release stimulators, primary, NCI-H716, NPC library (AID 1117341;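 active = compound raises GLP1 secretion from the human gut endocrine cells, with no numeric limit stated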); conditions: NCI-H716 cells, at 10 µM, stronger effect = higher value
[6] = HCT116 colon cancer cell growth inhibition, primary screen, CellTiter-Glo luminescence, NPC library (AID 1117342;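 active = compounds that lower survival of HCT116 colon cancer cells in the luminescence readout, no numeric limit stated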); conditions: at 20 µM (top of the series)
[7] = reduced SW480 viability measured with CellTiter-Glo, NPC library, primary (AID 1117343;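 active = compounds that lower viability of the colon cancer cells in the luminescence readout, with no numeric limit stated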); conditions: CellTiter-Glo luminescence; at 20 µM (top of the series)
[8] = NPC library primary testing for decreased DLD-1 cell viability via CellTiter-Glo (AID 1117346;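 active = compounds that lower survival of DLD-1 colon cancer cells in the luminescence readout, no cutoff given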); conditions: DLD-1 viability, CellTiter-Glo luminescence; at 20 µM (top of the series)
[9] = target: 6-phosphogluconate dehydrogenase, decarboxylating (Homo sapiens) (UniProt P52209); experiment: inhibition of human phosphogluconate dehydrogenase – biochemical, recombinant enzyme, NADPH absorbance, primary screen (AID 1159550;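 active = at least 20% inhibition of 6-phosphogluconate dehydrogenase activity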); conditions: recombinant 6PGD, NADPH absorbance 341 nm; at 10 µM; stronger effect = higher value
[10] = modulation of C. elegans fzo-1 (AID 1259413; call rule not given here;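 note: fzo-1 mutant C. elegans worms in liquid wells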); conditions: C. elegans fzo-1 modulator screen, mean read-out; stronger effect = higher value
[11] = EMT-state selective cytotoxicity in co-culture – imaging, PC-3E GFP, TEM4-18 mCherry, primary screen (AID 1345086;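 active = compounds killing one labelled cell type while sparing the other, by normalised counts and ratio limits, not self-fluorescent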;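 for all read-outs here: cells exposed to compound for 72 h before imaging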;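 for red/green cell ratio (normalised): normalised mesenchymal count divided by normalised epithelial count so high means epithelial killing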); conditions: PC-3E GFP / TEM4-18 mCherry co-culture, imaging cell counts, at 1 µM; for red/green cell ratio (normalised): actives lie on both sides, counts scaled to control wells, 1 = unselective
[12] = MELAS cybrid and Rieske KO viability enhancers – cell-based, MELAS cybrids, Rieske KO mouse fibroblasts, CellTiter-Glo, primary screen (AID 1508586;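 active = mean z-score across replicates of 1.96 or higher in either the MELAS or the Rieske mutant cell line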;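 note: z relative to plate mean and SD of compound and empty wells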); conditions: low glucose
[13] = drug combination growth inhibition, ovarian cancer – cell-based, oncology-focused library, rucaparib conditional, profiling panel (AID 1508598); conditions: patient-derived ovarian cancer cells, CellTiter-Glo viability, 144 h, stronger effect = lower value
[14] = target: NAD(+) hydrolase SARM1 (Homo sapiens) (UniProt Q6SZW1); experiment: blocking NAD cleavage by SARM1 SAM-TIR – cell lysate, NAD-Glo luminescence (AID 1508614;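 active = compound whose remaining NAD level is above about 45 nM, limit read from the data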;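 note: higher remaining NAD means stronger inhibition of SARM1 NADase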); conditions: SAM-TIR HEK293T lysate NADase, at 1 µM, stronger effect = higher value
[15] = target: Mitogen-activated protein kinase 7 (Homo sapiens) (UniProt Q13164); experiment: Gal4-ERK5 driven luciferase induction – cell-based, HTS, primary screen (AID 1508626;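 active = luciferase signal above three times the same-plate solvent-only control wells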;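 note: luciferase driven by Gal4-ERK5 fusion binding five Gal4 sites before minimal TATA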); conditions: HeLa Gal4-ERK5 transactivation, 18 h, at 5 µM, stronger effect = higher value
[16] = growth inhibition, single agents and combos, ICB984, cell-based, cisplatin or BGB combos, synergistic combos for chromothripsis tumors (AID 1671451; call rule not given here;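 note: cells exposed for 96 hours before readout; 0% = vehicle DMSO and 100% = killing by high DMSO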); conditions: ICB984 medulloblastoma cells, drug combinations, stronger effect = higher value
F380Y = experiment: BK channel mutant inhibitors and activators – cell-based, U2OS BacMam, thallium flux, beta subunits, selectivity assay, profiling panel (AID 1259406;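 active = thallium flux through the channel raised or lowered by more than 3 SD from vehicle-only wells, actives on both sides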;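 note: initial slope of Thallos dye fluorescence rise after thallium is added; log ratio against the mean of 0.3% DMSO vehicle wells on the same plate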); conditions: U2OS BacMam BK variants, at 30 µM
F380Y/beta1 = experiment: as above; conditions: U2OS BacMam BK variants, at 30 µM
F380Y/beta2Delta = experiment: as above; conditions: U2OS BacMam BK variants, at 30 µM
F380Y/beta4 = experiment: as above; conditions: U2OS BacMam BK variants, at 30 µM
[17] = measured here: epithelial PC-3E GFP cell survival
[18] = measured here: mesenchymal TEM4-18 mCherry cell survival
[19] = MELAS cybrid survival, CellTiter-Glo 48 h, stronger effect = higher value
[20] = Rieske KO mouse fibroblast survival, CellTiter-Glo 72 h

Sequence of 6-phosphogluconate dehydrogenase, decarboxylating (Homo sapiens) (P52209 whole entry, looked up): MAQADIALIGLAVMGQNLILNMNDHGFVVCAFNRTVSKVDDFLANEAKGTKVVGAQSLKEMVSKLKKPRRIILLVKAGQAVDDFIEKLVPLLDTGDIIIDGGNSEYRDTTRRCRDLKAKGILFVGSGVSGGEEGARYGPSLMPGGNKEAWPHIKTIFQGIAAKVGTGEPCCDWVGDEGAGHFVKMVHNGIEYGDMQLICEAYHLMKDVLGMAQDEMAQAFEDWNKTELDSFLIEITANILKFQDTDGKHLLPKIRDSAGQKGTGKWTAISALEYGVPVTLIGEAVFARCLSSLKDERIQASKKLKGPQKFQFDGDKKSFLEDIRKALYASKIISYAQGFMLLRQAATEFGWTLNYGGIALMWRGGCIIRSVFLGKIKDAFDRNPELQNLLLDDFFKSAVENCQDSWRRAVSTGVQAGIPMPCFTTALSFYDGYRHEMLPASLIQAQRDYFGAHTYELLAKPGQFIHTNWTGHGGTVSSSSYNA
Sequence of NAD(+) hydrolase SARM1 (Homo sapiens) (Q6SZW1 whole entry, looked up, the tested form may be a part): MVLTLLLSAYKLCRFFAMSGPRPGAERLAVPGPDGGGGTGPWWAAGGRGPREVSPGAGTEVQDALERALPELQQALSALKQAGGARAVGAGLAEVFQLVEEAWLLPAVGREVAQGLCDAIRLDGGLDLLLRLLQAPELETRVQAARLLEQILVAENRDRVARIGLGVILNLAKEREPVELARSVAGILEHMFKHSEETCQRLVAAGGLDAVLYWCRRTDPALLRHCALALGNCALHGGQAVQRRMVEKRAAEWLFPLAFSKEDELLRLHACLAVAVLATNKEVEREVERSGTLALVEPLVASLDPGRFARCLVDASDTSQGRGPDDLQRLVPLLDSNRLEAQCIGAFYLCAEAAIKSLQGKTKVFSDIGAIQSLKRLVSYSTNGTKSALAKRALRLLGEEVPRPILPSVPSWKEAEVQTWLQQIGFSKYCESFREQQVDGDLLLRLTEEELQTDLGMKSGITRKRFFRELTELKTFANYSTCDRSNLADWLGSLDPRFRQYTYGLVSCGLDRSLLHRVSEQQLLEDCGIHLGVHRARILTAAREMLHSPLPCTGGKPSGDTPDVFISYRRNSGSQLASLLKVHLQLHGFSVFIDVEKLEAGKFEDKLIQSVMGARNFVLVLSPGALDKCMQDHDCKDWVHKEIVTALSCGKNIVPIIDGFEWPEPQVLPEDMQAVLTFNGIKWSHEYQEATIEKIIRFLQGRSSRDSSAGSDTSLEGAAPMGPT
Sequence of Mitogen-activated protein kinase 7 (Homo sapiens) (Q13164 whole entry, looked up, the tested form may be a part): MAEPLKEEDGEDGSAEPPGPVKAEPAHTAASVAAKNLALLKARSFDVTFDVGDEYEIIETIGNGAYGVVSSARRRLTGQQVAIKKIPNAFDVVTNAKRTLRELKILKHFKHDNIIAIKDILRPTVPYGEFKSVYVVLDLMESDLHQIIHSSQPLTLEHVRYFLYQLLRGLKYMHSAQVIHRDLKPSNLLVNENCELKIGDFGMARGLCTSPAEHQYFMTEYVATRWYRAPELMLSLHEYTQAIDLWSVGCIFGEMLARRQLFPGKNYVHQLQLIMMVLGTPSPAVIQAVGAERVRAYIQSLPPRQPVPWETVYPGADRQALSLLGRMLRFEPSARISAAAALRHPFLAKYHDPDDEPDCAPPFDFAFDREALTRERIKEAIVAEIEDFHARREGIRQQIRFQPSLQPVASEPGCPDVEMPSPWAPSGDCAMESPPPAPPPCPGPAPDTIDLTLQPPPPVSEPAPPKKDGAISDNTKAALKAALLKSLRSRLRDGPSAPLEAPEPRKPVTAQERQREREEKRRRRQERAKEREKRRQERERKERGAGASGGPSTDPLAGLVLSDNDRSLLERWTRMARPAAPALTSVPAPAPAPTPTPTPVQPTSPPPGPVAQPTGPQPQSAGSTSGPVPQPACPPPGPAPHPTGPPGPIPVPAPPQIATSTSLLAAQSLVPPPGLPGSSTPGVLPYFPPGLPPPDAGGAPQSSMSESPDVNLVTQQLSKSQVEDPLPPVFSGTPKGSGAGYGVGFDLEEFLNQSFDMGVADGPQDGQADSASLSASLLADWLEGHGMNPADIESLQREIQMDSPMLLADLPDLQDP

With `S=c1nc[nH]c2nc[nH]c12` the nuclear beta-catenin stimulation ([1]; at 10 µM) was -0.9% (inactive), the nuclear beta-catenin stimulation ([1]; stimulation, at 2 µM) was 0.6% and the insulin secretion stimulation [2] was 0.6% (inactive). The viability decrease [3] was 77.7% (active), the tube area decrease [4] was 95.3% (active) and the GLP1 secretion stimulation [5] was -0.7% (inactive). The inhibition of viability [6] was 83.2% (active), the viability decrease (inhibition) [7] was 107% (active) and the viability decrease (inhibition) [8] was 79.1% (active). For the same compound, the inhibition [9] was -3.59% (inactive), the mean signal [10] was 247 (inactive) and the red/green cell ratio (normalised) [11] was 0.76 (inactive). The normalised cell number [11, 17] was 1.42, the normalised cell number [11, 18] was 1.07 and the z-score [12, 19] was 0.0168 (inactive) and 3.92 (active). The z-score [12, 20] was 0.195 and 0.755, the viability ([13]; at 0.000305 µM, OCI-C5x cells, with rucaparib 10 µM, 100% = cells with rucaparib alone) was 120% (inactive) and the viability ([13]; at 0.000305 µM, OCI-C5x cells, without rucaparib) was 111% (inactive). For the same compound, the viability ([13]; at 0.000305 µM, OCI-P5x cells, with rucaparib 20 µM, 100% = cells with rucaparib alone) was 94.6% (active), the viability ([13]; at 0.000305 µM, OCI-P5x cells, without rucaparib) was 92.1% (active) and the viability ([13]; at 0.00122 µM, OCI-C5x cells, with rucaparib 10 µM, 100% = cells with rucaparib alone) was 110% (inactive). The viability ([13]; at 0.00122 µM, OCI-C5x cells, without rucaparib) was 105% (inactive), the viability ([13]; at 0.00122 µM, OCI-P5x cells, with rucaparib 20 µM, 100% = cells with rucaparib alone) was 98.4% (active) and the viability ([13]; at 0.00122 µM, OCI-P5x cells, without rucaparib) was 94.6% (active). The viability ([13]; at 0.00488 µM, OCI-C5x cells, with rucaparib 10 µM, 100% = cells with rucaparib alone) was 111% (inactive), the viability ([13]; at 0.00488 µM, OCI-C5x cells, without rucaparib) was 100% (inactive) and the viability ([13]; at 0.00488 µM, OCI-P5x cells, with rucaparib 20 µM, 100% = cells with rucaparib alone) was 99.6% (active). The viability ([13]; at 0.00488 µM, OCI-P5x cells, without rucaparib) was 90.4% (active), the viability ([13]; at 0.0195 µM, OCI-C5x cells, with rucaparib 10 µM, 100% = cells with rucaparib alone) was 104% (inactive) and the viability ([13]; at 0.0195 µM, OCI-C5x cells, without rucaparib) was 109% (inactive). The viability ([13]; at 0.0195 µM, OCI-P5x cells, with rucaparib 20 µM, 100% = cells with rucaparib alone) was 94.9% (active), the viability ([13]; at 0.0195 µM, OCI-P5x cells, without rucaparib) was 84.4% (active) and the viability ([13]; at 0.0781 µM, OCI-C5x cells, with rucaparib 10 µM, 100% = cells with rucaparib alone) was 123% (inactive). For the same compound, the viability ([13]; at 0.0781 µM, OCI-C5x cells, without rucaparib) was 95.4% (active), the viability ([13]; at 0.0781 µM, OCI-P5x cells, with rucaparib 20 µM, 100% = cells with rucaparib alone) was 90.4% (active) and the viability ([13]; at 0.0781 µM, OCI-P5x cells, without rucaparib) was 87.6% (active). For the same compound, the viability ([13]; at 0.313 µM, OCI-C5x cells, with rucaparib 10 µM, 100% = cells with rucaparib alone) was 106% (inactive), the viability ([13]; at 0.313 µM, OCI-C5x cells, without rucaparib) was 91.6% (active) and the viability ([13]; at 0.313 µM, OCI-P5x cells, with rucaparib 20 µM, 100% = cells with rucaparib alone) was 89.7% (active). For the same compound, the viability ([13]; at 0.313 µM, OCI-P5x cells, without rucaparib) was 86.1% (active), the viability ([13]; at 1.25 µM, OCI-C5x cells, with rucaparib 10 µM, 100% = cells with rucaparib alone) was 105% (inactive) and the viability ([13]; at 1.25 µM, OCI-C5x cells, without rucaparib) was 93.1% (active). The viability ([13]; at 1.25 µM, OCI-P5x cells, with rucaparib 20 µM, 100% = cells with rucaparib alone) was 87.9% (active), the viability ([13]; at 1.25 µM, OCI-P5x cells, without rucaparib) was 80.6% (active) and the viability ([13]; at 5 µM, OCI-C5x cells, with rucaparib 10 µM, 100% = cells with rucaparib alone) was 126% (inactive). For the same compound, the viability ([13]; at 5 µM, OCI-C5x cells, without rucaparib) was 107% (inactive), the viability ([13]; at 5 µM, OCI-P5x cells, with rucaparib 20 µM, 100% = cells with rucaparib alone) was 79% (active) and the viability ([13]; at 5 µM, OCI-P5x cells, without rucaparib) was 79.9% (active). For the same compound, the remaining NAD [14] was 10 nM (inactive), the luciferase signal [15] was 2730 AU (active) and the inhibition ([16]; BGB IC20 combo, at 0.005 µM) was -10.3% and -30.1% and -29.5%. The inhibition ([16]; BGB IC40 combo, at 0.005 µM) was -20.2% and -36.3% and -18.2%, the inhibition ([16]; BGB IC40 combo, at 0.05 µM) was -14.4% and -4.47% and -23% and the inhibition ([16]; at 0.5 µM) was -13.7% (inactive) and -13.9% (inactive) and -17.8% (inactive). For the same compound, the inhibition ([16]; cisplatin combo, at 0.05 µM) was -14.4% and -8.61% and -23%, the inhibition ([16]; cisplatin combo, at 0.5 µM) was -25.2% and -17.5% and -28.1% and the inhibition ([16]; cisplatin combo, at 5 µM) was -3.58% and -36.1% and -37.1%. The inhibition ([16]; measured here: 5 uM single agent, at 5 µM) was -34.5% and -9.53% and -28.9%, the log fold change Tl+ flux (F380Y) was -0.0324 (inactive) and the log fold change Tl+ flux (F380Y/beta1) was -0.00111 (inactive). For the same compound, the log fold change Tl+ flux (F380Y/beta2Delta) was -0.00985 (inactive) and the log fold change Tl+ flux (F380Y/beta4) was -0.00864 (inactive).
In the case of `CCOC(=O)C1=C(C)NC(C)=C(C(=O)OC)C1c1cccc([N+](=O)[O-])c1` (stereo not drawn), the nuclear beta-catenin stimulation ([1]; at 10 µM) is reported as -0.1% (inactive), the nuclear beta-catenin stimulation ([1]; stimulation, at 2 µM) is reported as 1.2% and the insulin secretion stimulation [2] is reported as 2.2% (inactive). The viability decrease [3] was 58.2% (active), the tube area decrease [4] was 23.7% (inactive) and the GLP1 secretion stimulation [5] was -0.6% (inactive). For the same compound, the inhibition of viability [6] was 75.7% (active), the viability decrease (inhibition) [7] was 52.4% (active) and the viability decrease (inhibition) [8] was 40.9% (inactive). For the same compound, the inhibition [9] was 2.14% (inactive), the mean signal [10] was 230 (inactive) and the red/green cell ratio (normalised) [11] was 1.19 (inactive). The normalised cell number [11, 17] was 1.11, the normalised cell number [11, 18] was 1.31 and the z-score [12, 19] was -0.48 (inactive) and 1.38 (inactive) and -0.0841 (inactive). The z-score [12, 20] was 0.0141 and 0.8 and 0.442, the remaining NAD [14] was 10 nM (inactive) and the log fold change Tl+ flux (F380Y) was 0.00482 (inactive). For the same compound, the log fold change Tl+ flux (F380Y/beta1) was -0.0255 (inactive), the log fold change Tl+ flux (F380Y/beta2Delta) was -0.0689 (inactive) and the log fold change Tl+ flux (F380Y/beta4) was -0.0639 (inactive).
